This assay concerns the target PRDM9Cst (Mus musculus (CAST/EiJ)). Put plainly: competition EMSA; competition against biotin-labeled 75-bp Hlx1 B6 oligo; 10 mM Tris pH 7.5, 50 mM KCl, 1 mM DTT, 50 ng/ul poly(dI/dC), 0.05% NP-40, crude E. coli extract 3 ul in 20 ul; 1 h with unlabeled competitor, then 4 h with biotin-labeled 75-bp Hlx1; temperature not stated; high values mean tight binding. To be noted: tags: N-terminal His tag (pBAD/HisB); dsDNA, one strand shown. (In EMSA bound probe runs differently from free probe, usually more slowly.)

Sequence of PRDM9Cst (Mus musculus (CAST/EiJ)) (chain, as listed by the source): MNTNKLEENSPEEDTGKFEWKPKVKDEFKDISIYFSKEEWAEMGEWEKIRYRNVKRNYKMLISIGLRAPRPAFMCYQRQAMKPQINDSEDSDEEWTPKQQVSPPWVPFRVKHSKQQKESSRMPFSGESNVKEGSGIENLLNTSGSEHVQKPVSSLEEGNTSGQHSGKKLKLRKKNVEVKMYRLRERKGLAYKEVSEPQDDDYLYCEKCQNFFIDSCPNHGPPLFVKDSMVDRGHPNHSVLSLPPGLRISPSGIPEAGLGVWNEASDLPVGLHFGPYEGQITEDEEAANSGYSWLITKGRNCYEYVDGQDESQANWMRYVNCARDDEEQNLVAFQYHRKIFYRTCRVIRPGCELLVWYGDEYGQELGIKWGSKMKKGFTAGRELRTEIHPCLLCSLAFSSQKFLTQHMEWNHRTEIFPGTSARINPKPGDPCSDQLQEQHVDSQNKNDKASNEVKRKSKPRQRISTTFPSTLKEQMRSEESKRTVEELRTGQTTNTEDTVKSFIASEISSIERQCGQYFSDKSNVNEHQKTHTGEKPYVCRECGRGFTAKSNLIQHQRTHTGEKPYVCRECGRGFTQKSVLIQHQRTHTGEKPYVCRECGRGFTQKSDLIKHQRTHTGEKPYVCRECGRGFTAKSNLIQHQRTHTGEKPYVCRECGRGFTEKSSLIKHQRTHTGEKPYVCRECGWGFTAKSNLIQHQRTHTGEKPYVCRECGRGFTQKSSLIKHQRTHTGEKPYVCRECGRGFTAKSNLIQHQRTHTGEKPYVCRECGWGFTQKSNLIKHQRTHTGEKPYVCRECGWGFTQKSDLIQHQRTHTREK

As to ATAGTGTGCAGACGTGGACCCTGCCCTTTCTTT, the binding signal is -0.4 Bmut (0 = wild type, -1 = scrambled).
Turning to ATAGTGTGCAGACTTGGACCCTCCCCTTTCTTT, the binding signal was -0.1 Bmut (0 = wild type, -1 = scrambled).
With ATAGTGTGCAGATTTGGACCCTGCCCTTTCTTT, the binding signal was 0.1 Bmut (0 = wild type, -1 = scrambled).
The same measure for ATAGTGTGCAGACTTGGGCCCTGCCCTTTCTTT: 0.3 Bmut (0 = wild type, -1 = scrambled).
As for ATAGTGTGCAGACTTGCACCCTGCCCTTTCTTT, the binding signal was -0.2 Bmut (0 = wild type, -1 = scrambled).
The same measure for ATAGTGTGCAGACTTGGACCCGGCCCTTTCTTT: -0.5 Bmut (0 = wild type, -1 = scrambled).
For ATAGTGTGCAGACTTGGACCCTGCCTTTTCTTT, the binding signal is 0.15 Bmut (0 = wild type, -1 = scrambled).
Consider ATAGTGTGCAGACTTGGACGCTGCCCTTTCTTT, for which the binding signal was -0.1 Bmut (0 = wild type, -1 = scrambled).
As to CTAGTGTGCAGACTTGGACCCTGCCCTTTCTTT, the binding signal was -0.1 Bmut (0 = wild type, -1 = scrambled).
Regarding ATAGTGTGCAGACTTGGACCCCGCCCTTTCTTT, the binding signal was -0.1 Bmut (0 = wild type, -1 = scrambled).
On to ATAGTGTGCAGACTTGGACCCTGCCCGTTCTTT, for which the binding signal was 0.1 Bmut (0 = wild type, -1 = scrambled).
In the case of ATAGTGTGCAGACTTGGACCCTGCCCATTCTTT, the binding signal was 0.09 Bmut (0 = wild type, -1 = scrambled).
As to ATAGTGTGCAGACTTGGACCCTGCGCTTTCTTT, the binding signal is -0.4 Bmut (0 = wild type, -1 = scrambled).
Turning to GTAGTGTGCAGACTTGGACCCTGCCCTTTCTTT, the binding signal was 0 Bmut (0 = wild type, -1 = scrambled).
Take ATAGTGTGCAGACTTGGACCCTGCCCTTTCTTT: the binding signal is 0 Bmut (0 = wild type, -1 = scrambled).
Consider ATAGTTTGCAGACTTGGACCCTGCCCTTTCTTT, for which the binding signal was -0.3 Bmut (0 = wild type, -1 = scrambled).
Consider AGAGTGTGCAGACTTGGACCCTGCCCTTTCTTT, for which the binding signal was -0.8 Bmut (0 = wild type, -1 = scrambled).
For ATAGTGTGCAGACTTGGACCCTGCCCTTCCTTT, the binding signal is -0.1 Bmut (0 = wild type, -1 = scrambled).
The same measure for ATAGTGTGCAGACTTTGACCCTGCCCTTTCTTT: 0 Bmut (0 = wild type, -1 = scrambled); for ATAGTGTGCAGACATGGACCCTGCCCTTTCTTT: -0.7 Bmut (0 = wild type, -1 = scrambled); for ATAGTGTGCAGACTTGGACACTGCCCTTTCTTT: -0 Bmut (0 = wild type, -1 = scrambled).
ATAGTGTGCAGACTGGGACCCTGCCCTTTCTTT: the binding signal is -0.3 Bmut (0 = wild type, -1 = scrambled).

Values taken from paper PMC4053984, “DNA binding specificities of the long zinc-finger recombination protein PRDM9”.
